Common to all, as to test: DAPPL (digital affinity profiling via proximity ligation, sequencing); 10 mM Tris-HCl pH 7.5, 50 mM NaCl, 1 mM DTT, 4% glycerol, room temperature, 30 min; GST-TFs on glutathione beads, 16-mer random dsDNA library, 0.1% formaldehyde crosslink after washing; high values mean tight binding
The target of experiment [1] is T1, FEV (Homo sapiens, UniProt Q99581 1-238).
T1 sequence: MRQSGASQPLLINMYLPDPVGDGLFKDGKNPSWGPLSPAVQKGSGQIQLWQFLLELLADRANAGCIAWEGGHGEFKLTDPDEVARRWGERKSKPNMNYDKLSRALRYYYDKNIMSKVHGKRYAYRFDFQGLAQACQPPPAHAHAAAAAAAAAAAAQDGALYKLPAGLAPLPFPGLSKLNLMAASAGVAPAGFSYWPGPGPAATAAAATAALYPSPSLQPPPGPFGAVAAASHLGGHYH
The note with it: protein: recombinant; tags: N-terminal GST; dsDNA, one strand shown. A digest of the protocol: (§1)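 Binding signal is given per hexamer as its read frequency for a factor divided by its frequency in the tag-only sample. GST-fused human transcription factors were expressed in yeast, captured on glutathione beads, barcoded with DNA and pooled with that sample, then incubated with 200 nmole of a 16-mer random double-stranded DNA library in Tris/NaCl/DTT/glycerol buffer for 30 min at room temperature. The pools were then washed, crosslinked, proximity-ligated, amplified by PCR and sequenced on an Illumina NextSeq500.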

Experiment [2] concerns the target ETV5 (Homo sapiens, UniProt P41161 1-510). The note with it: protein: recombinant; tags: N-terminal GST; dsDNA, one strand shown. An outline of the steps: as §1
Experiment [3] deals with HSF1 (Homo sapiens, UniProt Q00613 1-529). The note with it: protein: recombinant; tags: N-terminal GST; chain copies: 3; dsDNA, one strand shown. A digest of the protocol: as §1
Experiment [4] deals with T2, SPIC (Homo sapiens, UniProt Q8N5J4 1-248).
T2 sequence: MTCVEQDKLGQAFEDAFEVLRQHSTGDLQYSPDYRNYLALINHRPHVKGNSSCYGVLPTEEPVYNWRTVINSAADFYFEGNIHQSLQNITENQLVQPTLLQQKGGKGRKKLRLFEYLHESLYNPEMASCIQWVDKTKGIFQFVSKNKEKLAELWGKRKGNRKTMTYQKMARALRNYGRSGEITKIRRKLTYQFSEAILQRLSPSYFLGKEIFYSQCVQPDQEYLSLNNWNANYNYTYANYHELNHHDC
The note with it: protein: recombinant; tags: N-terminal GST; dsDNA, one strand shown. An outline of the steps:
as §1

Experiment [5] addresses ELF4 (Homo sapiens, UniProt Q99607 1-663). To be noted: protein: recombinant; tags: N-terminal GST; dsDNA, one strand shown. A digest of the protocol:
as §1

The target in experiment [6] is T3, ELK4 (Homo sapiens, UniProt P28324-2 1-405).
T3 sequence: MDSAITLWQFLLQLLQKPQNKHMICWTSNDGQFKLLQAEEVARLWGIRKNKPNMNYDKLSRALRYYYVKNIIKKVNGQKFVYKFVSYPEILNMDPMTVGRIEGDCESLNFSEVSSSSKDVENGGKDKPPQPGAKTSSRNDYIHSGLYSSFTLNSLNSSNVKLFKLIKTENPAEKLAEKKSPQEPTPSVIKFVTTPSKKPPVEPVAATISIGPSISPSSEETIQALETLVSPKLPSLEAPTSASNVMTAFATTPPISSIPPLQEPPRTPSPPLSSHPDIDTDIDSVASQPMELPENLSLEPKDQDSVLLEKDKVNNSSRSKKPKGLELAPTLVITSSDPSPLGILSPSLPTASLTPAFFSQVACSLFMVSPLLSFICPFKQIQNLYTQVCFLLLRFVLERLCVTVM
To be noted: protein: recombinant; tags: N-terminal GST; dsDNA, one strand shown. A digest of the protocol: as §1

In experiment [7] the target is T4, ETV2 (Homo sapiens, UniProt O00321 1-342).
T4 sequence: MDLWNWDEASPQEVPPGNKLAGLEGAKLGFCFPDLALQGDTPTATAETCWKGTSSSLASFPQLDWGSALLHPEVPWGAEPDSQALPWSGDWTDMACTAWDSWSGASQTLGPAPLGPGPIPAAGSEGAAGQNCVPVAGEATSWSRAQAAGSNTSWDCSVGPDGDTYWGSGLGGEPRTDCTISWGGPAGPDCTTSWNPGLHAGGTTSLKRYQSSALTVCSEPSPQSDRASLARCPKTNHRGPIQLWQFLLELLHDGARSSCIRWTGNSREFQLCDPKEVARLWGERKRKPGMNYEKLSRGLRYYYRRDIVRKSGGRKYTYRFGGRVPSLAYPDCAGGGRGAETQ
To be noted: protein: recombinant; tags: N-terminal GST; dsDNA, one strand shown. An outline of the steps: as §1

For experiment [8], the target named is T5, ELF3 (Homo sapiens, UniProt P78545 1-371).
T5 sequence: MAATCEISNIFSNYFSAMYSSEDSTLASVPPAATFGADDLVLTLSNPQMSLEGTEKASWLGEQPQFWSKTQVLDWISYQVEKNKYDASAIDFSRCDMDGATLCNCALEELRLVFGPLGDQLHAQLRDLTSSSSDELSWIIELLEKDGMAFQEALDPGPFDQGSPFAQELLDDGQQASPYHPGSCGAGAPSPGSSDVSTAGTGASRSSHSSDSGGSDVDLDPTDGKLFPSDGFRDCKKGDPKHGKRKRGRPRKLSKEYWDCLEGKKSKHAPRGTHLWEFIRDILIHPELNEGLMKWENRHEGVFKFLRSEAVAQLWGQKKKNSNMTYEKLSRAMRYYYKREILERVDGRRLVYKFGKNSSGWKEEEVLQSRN
To be noted: protein: recombinant; tags: N-terminal GST; dsDNA, one strand shown. A digest of the protocol:
as §1

Experiment [9] addresses CRX (Homo sapiens, UniProt O43186 1-299). The note with it: protein: recombinant; tags: N-terminal GST; dsDNA, one strand shown. An outline of the steps: as §1
The target in experiment [10] is ETV1 (Homo sapiens, UniProt P50549 1-477). The note with it: protein: recombinant; tags: N-terminal GST; dsDNA, one strand shown. A digest of the protocol:
as §1

Experiment [11] deals with T6, ERF (Homo sapiens, UniProt P50548 1-548).
T6 sequence: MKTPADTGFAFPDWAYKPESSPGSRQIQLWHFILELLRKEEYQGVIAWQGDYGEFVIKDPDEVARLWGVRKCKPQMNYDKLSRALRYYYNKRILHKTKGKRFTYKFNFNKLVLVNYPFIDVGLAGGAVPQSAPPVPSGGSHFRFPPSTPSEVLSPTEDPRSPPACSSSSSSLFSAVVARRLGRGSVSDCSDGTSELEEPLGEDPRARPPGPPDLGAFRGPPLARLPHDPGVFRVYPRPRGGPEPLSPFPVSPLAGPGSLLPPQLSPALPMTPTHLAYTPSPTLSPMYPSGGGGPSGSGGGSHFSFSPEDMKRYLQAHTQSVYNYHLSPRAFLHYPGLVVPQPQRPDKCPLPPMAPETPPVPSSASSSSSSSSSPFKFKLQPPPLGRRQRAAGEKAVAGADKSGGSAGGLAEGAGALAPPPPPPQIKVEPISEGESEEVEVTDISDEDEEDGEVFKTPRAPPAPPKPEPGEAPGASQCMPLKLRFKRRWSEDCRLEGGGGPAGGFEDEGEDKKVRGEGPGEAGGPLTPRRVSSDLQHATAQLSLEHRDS
The note with it: protein: recombinant; tags: N-terminal GST; dsDNA, one strand shown. An outline of the steps:
as §1

Experiment [12] deals with T7, ETV3L (Homo sapiens, UniProt Q6ZN32 1-361).
T7 sequence: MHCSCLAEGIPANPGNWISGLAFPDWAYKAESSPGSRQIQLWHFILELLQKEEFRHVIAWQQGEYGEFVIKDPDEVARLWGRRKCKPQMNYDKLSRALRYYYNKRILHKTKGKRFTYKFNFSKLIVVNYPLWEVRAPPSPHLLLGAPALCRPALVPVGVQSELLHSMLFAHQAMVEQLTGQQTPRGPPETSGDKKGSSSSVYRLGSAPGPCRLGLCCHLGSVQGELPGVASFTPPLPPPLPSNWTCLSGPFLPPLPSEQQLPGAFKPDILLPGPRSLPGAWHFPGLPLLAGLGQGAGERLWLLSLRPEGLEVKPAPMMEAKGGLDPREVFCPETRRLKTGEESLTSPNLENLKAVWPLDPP
The note with it: protein: recombinant; tags: N-terminal GST; dsDNA, one strand shown. An outline of the steps: as §1

Experiment [13] deals with T8, ETS2 (Homo sapiens, UniProt P15036 1-469).
T8 sequence: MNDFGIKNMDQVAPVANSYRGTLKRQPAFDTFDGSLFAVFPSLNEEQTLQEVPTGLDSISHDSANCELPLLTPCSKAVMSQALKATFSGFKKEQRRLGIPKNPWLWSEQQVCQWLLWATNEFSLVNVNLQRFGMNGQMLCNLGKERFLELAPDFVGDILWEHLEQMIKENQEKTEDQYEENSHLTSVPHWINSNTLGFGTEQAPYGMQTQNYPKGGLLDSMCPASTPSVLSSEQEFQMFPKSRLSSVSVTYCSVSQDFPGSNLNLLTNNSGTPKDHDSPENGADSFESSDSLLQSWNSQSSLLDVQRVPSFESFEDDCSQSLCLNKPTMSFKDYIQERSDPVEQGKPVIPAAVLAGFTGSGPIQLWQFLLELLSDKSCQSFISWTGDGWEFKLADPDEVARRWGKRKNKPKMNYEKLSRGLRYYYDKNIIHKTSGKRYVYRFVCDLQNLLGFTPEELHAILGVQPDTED
The note with it: protein: recombinant; tags: N-terminal GST; dsDNA, one strand shown. A digest of the protocol:
as §1

The target in experiment [14] is T9, SPDEF (Homo sapiens, UniProt O95238 1-335).
T9 sequence: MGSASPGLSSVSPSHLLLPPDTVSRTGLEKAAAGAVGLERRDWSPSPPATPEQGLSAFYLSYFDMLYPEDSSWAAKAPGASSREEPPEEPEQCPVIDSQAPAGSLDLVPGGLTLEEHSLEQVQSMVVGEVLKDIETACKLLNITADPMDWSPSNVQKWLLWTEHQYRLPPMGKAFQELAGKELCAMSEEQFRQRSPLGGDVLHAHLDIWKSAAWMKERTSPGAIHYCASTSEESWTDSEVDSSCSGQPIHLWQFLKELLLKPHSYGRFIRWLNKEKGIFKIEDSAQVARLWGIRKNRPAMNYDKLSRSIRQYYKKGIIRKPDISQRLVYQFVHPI
The note with it: protein: recombinant; tags: N-terminal GST; dsDNA, one strand shown. A digest of the protocol: as §1

For experiment [15], the target named is T10, ETV7 (Homo sapiens, UniProt Q9Y603 1-341).
T10 sequence: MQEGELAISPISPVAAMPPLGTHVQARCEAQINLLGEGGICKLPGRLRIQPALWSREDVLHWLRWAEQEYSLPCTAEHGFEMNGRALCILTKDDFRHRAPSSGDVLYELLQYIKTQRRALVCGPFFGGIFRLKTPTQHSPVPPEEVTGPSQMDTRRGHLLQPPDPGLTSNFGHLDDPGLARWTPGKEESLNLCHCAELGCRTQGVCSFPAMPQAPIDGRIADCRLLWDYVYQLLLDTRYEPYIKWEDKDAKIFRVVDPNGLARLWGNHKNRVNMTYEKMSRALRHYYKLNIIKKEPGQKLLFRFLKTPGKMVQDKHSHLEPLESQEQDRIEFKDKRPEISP
The note with it: protein: recombinant; tags: N-terminal GST; dsDNA, one strand shown. An outline of the steps: as §1

In experiment [16] the target is T11, ELF5 (Homo sapiens, UniProt Q9UKW6-2 1-255).
T11 sequence: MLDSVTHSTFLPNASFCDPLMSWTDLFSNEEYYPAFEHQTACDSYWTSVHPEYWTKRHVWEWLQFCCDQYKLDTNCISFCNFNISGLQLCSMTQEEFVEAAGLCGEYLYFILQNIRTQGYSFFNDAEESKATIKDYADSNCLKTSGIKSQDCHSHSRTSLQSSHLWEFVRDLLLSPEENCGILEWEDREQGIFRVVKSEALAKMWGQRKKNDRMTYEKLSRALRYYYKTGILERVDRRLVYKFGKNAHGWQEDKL
To be noted: protein: recombinant; tags: N-terminal GST; dsDNA, one strand shown. An outline of the steps: as §1

The target in experiment [17] is T12, ETV3 (Homo sapiens, UniProt P41162-2 1-143).
T12 sequence: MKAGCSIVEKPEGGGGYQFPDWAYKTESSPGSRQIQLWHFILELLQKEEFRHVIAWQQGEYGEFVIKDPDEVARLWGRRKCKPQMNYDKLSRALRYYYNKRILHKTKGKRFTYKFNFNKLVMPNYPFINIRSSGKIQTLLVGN
To be noted: protein: recombinant; tags: N-terminal GST; dsDNA, one strand shown. A digest of the protocol: as §1

For experiment [18], the target named is ETV6 (Homo sapiens, UniProt P41212 1-452). To be noted: protein: recombinant; tags: N-terminal GST; dsDNA, one strand shown. A digest of the protocol: as §1

From article PMC7862700, “An all-to-all approach to the identification of sequence-specific readers for epigenetic DNA modifications on cytosine” come the findings set out here.

Chain of ELF4 (Q99607 whole entry): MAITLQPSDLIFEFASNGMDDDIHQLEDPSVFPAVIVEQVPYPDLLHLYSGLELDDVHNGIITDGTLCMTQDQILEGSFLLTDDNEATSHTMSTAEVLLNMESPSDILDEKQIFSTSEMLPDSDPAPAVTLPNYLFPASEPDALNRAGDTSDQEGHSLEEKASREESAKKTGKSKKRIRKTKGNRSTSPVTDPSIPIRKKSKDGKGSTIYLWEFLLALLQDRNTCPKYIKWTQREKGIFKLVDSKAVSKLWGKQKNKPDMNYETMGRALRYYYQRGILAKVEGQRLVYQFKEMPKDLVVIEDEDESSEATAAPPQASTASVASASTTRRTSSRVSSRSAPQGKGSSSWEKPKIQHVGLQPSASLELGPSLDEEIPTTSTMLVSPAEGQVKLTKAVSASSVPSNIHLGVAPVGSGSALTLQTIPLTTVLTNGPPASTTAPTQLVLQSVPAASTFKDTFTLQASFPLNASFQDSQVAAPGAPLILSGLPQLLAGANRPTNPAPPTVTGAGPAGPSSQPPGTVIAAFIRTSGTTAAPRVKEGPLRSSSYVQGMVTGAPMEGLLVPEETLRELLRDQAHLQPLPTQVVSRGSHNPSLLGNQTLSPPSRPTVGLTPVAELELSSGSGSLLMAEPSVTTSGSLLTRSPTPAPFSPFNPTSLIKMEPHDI
Chain of CRX (O43186 whole entry): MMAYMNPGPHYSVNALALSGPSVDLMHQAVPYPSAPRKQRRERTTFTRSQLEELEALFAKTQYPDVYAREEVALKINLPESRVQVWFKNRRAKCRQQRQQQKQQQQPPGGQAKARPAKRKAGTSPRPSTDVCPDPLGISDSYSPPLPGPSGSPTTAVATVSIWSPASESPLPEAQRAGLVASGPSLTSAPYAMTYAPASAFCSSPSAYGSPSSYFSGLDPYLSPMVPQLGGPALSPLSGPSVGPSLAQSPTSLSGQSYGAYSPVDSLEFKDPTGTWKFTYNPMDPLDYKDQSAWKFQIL
Chain of ETV6 (P41212 whole entry): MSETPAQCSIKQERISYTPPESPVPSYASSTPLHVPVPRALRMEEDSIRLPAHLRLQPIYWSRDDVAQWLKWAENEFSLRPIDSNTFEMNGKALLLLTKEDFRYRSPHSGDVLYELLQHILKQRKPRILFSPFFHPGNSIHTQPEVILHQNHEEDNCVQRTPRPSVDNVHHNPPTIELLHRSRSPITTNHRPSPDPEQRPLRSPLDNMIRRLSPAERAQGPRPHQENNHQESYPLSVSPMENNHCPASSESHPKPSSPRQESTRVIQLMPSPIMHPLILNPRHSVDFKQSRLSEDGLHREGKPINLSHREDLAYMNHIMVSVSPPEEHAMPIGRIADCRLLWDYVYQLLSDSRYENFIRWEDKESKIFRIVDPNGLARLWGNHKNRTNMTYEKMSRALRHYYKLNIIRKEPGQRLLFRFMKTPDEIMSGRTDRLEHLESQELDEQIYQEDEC
Chain of ETV5 (P41161 whole entry): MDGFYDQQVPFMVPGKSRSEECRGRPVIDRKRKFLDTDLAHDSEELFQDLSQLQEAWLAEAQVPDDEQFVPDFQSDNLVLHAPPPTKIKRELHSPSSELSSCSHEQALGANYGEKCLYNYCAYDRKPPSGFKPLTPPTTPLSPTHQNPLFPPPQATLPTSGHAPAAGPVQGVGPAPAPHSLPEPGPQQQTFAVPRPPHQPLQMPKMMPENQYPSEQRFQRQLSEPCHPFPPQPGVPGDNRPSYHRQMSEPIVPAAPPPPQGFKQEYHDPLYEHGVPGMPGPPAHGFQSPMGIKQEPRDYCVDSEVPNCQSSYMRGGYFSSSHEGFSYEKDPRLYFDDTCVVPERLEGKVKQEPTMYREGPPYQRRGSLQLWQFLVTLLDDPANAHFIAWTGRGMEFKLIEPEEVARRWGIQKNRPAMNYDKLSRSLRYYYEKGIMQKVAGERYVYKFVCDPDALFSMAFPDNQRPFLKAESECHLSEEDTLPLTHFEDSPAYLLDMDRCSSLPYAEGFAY
Chain of ETV1 (P50549 whole entry): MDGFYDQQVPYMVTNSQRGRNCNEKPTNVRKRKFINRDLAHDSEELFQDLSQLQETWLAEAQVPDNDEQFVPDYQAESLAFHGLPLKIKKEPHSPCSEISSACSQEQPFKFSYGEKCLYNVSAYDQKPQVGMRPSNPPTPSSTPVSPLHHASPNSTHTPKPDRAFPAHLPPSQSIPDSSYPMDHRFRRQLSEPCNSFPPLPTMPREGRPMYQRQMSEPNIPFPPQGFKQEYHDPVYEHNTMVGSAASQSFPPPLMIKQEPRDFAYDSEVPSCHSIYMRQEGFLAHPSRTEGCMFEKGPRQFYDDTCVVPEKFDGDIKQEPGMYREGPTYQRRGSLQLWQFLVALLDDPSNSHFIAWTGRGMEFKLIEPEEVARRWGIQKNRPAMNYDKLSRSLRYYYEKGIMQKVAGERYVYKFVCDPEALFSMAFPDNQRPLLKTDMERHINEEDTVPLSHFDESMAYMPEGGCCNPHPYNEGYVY
Chain of HSF1 (Q00613 whole entry): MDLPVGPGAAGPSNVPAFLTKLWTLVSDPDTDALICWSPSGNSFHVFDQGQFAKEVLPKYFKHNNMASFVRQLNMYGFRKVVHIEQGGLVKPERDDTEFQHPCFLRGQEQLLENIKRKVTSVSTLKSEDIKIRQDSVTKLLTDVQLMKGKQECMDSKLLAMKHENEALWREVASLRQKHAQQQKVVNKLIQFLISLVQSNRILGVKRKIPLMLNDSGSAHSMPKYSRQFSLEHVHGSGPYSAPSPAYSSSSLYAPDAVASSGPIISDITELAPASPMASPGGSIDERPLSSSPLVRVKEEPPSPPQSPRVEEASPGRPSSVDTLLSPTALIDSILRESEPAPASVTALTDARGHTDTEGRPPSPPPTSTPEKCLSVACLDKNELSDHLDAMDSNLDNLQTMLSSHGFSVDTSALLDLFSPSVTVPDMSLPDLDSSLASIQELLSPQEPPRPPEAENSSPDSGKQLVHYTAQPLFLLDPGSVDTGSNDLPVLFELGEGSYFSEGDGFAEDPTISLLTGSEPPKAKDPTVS

Consider TCCATT, for which the binding signal is 1.31 fold enrichment (6-mer frequency, TF over GST control) in experiment [1]; 1.36 fold enrichment (6-mer frequency, TF over GST control) in [2]; 1.4 fold enrichment (6-mer frequency, TF over GST control) in experiment [3]; 1.31 fold enrichment (6-mer frequency, TF over GST control) in experiment [4]; 1.29 fold enrichment (6-mer frequency, TF over GST control) in experiment [5]; 1.37 fold enrichment (6-mer frequency, TF over GST control) in experiment [6]. In addition, the binding signal in experiment [7] is 1.19 fold enrichment (6-mer frequency, TF over GST control); in [8], 1.27 fold enrichment (6-mer frequency, TF over GST control); in experiment [9], 1.35 fold enrichment (6-mer frequency, TF over GST control); in experiment [10], 1.26 fold enrichment (6-mer frequency, TF over GST control); in [11] it was 1.23 fold enrichment (6-mer frequency, TF over GST control); in experiment [12], 1.22 fold enrichment (6-mer frequency, TF over GST control). For the same sequence, the binding signal in experiment [13] was 1.28 fold enrichment (6-mer frequency, TF over GST control); in experiment [14], 1.2 fold enrichment (6-mer frequency, TF over GST control); in experiment [15] it was 1.26 fold enrichment (6-mer frequency, TF over GST control); in experiment [16], 1.2 fold enrichment (6-mer frequency, TF over GST control); in experiment [17], 1.37 fold enrichment (6-mer frequency, TF over GST control); in experiment [18], 1.29 fold enrichment (6-mer frequency, TF over GST control).
